From PubChem
Vaccinia pol inh – inhibitors of vaccinia virus processive DNA synthesis (E9 polymerase); normalized absorbance, % (concentration not given with the values); in vitro processive DNA synthesis, absorbance read-out; hits give low values; 46,000 compounds, 0.94% hits; AID 493162; in the data active = normalized absorbance mostly below about 85%, no sharp cut-off; inactive = mostly above about 86%
Active calls of the source: *. Many of the other results were omitted from the sample, so hits are more common in it than they were.

SMILES	Vaccinia pol inh
NC(CC(=O)O)C1CCCCC1 (configuration not stated)	102.0
C/C(=N\O)c1c(O)c2ccccc2n(C)c1=O	97.2
CN(C)/N=C(\NO)c1c(F)cccc1Cl	99.6
CC1CCN(CN2C(=O)C3(OCCCO3)c3ccccc32)CC1	97.1
CCCn1c(=NC(=O)C(CC)c2ccccc2)c(C(=O)OCC)cc2c(=O)n3ccccc3nc21 (configuration not stated)	92.2
Oc1ccc(Cl)cc1	102.8
Cc1[nH]c2ccccc2c1N=CN(C)C	100.3
Cn1c(-c2ccc3nc(-c4ccc(N)cc4)[nH]c3c2)nc2cc(N)ccc21	88.6
Cc1ccc(C)c(CN(C2=NC3CS(=O)(=O)CC3S2)c2cccc(Cl)c2)c1 (configuration not stated)	88.6
O=C(COc1ccc(Cl)cc1Cl)OCC1CCCN2CCCCC12 (configuration not stated)	99.7
CN1CCc2c(-c3cccs3)nc(OCc3ccccc3Br)c(C#N)c2C1	45.9*
CCC1CCCCN1C(=O)C1=CC(c2ccc(OC)cc2)=NS(=O)(=O)N1C (configuration not stated)	87.4
CCOc1ccc(C2=C(CN(C)C)C(c3ccc(F)cc3)c3ccccc3O2)cc1 (configuration not stated)	99.5
Nc1scc[n+]1CC(=O)Nc1ccccc1	100.4
O=C(Cc1ccccc1)c1ccccc1	104.3
Cc1ccc(OCC(=O)NC(Cc2c[nH]c3ccccc23)C(=O)O)cc1 (configuration not stated)	93.7
O=C(CCCN1C(=O)S/C(=C/c2ccccc2)C1=S)NC12CC3CC(CC(C3)C1)C2	101.1
Cc1ccc2oc(-c3ccccc3)cc(=NCCN3CCOCC3)c2c1	72.1*
COc1ccc(-c2ccnc(SCc3ccc(Cl)cc3Cl)n2)cc1	110.8
Cc1cc(C)nc(NC2=NCCN2)n1	48.1*
COc1ccc2cc3cc(C(=O)NCc4ccco4)oc3nc2c1	86.9
Cc1ccccc1CNCCc1c[nH]c2ccccc12	95.1
Cc1ccc(C(CC(=O)c2ccco2)SCc2ccco2)cc1 (configuration not stated)	98.4
CC1CN(C(=O)N2CCC(C(=O)O)CC2)c2cc(Cl)ccc2O1 (configuration not stated)	67.7*
CC(Nc1cc(C)ccn1)=C(C#N)C#N	62.8*
SMILES	Vaccinia pol inh
COc1ccc2c(C)cc(SCC(=O)Nc3ccccc3)nc2c1	101.8
Oc1c(Cl)cc(Cl)cc1C=Nc1ccc2n[nH]nc2c1	102.5
COc1ccc(C2(C(=O)NCc3ccco3)CCOCC2)cc1	108.9
CCOC(=O)c1oc2ccccc2c1NC(=O)c1ccc(S(=O)(=O)N(C)C)cc1	103.8
CCOC(=O)c1ccc(N=C(N)SCc2ccc(Cl)cc2)cc1	64.6*
COC(=O)c1c2c(n3cc4ccccc4cc13)C(=O)c1ccccc1C2=O	99.2
CCn1c2ccccc2c2cc(CN3CCN(Cc4cccc(C)c4)CC3)ccc21	99.4
CN(c1ccc(Cl)cc1)c1cc(=O)n(C)c2ccccc12	63.2*
Clc1ccc2oc(-c3ccccc3)cc(=NCc3cccnc3)c2c1	66.0*
Cc1ccc2nc(Cl)c3cc(C(=O)N(CCN(C)C)Cc4ccco4)sc3c2c1	52.7*
CC1=NN2C(=N)/C(=C/c3cn(CCOc4c(C)cccc4C)c4ccccc34)C(=O)N=C2S1	100.6
CC1=CC(C)(C)N=C(Nc2nc(C)c3cc(C)cc(C)c3n2)N1	50.1*
O=C(CSc1ccc(Cl)cc1)Nc1cccc(Cl)c1	99.7
CCn1c2c(c3cc(Br)ccc31)CCCC2=O	100.4
COC(=O)Cn1c(=NC(=O)/C=C/c2cccs2)sc2cc(Br)ccc21	118.2
Cc1onc(C(=O)N(C)C)c1-c1ccnc(=S)[nH]1	87.7*
COc1cccc(CNC(=O)c2[nH]c3cc(C)ccc3c2Sc2ccc(Cl)cc2)c1OC	94.6
C(=Nc1ccc(-c2nnc3n2CCCCC3)cc1)c1ccsc1	106.5
COc1ccc(Nc2cc(C(=O)NCCc3ccccc3)c3ccccc3n2)cc1	98.8
Cc1ccnc(NC(=O)c2cccs2)c1	99.9
Cc1nnc(-c2ccccc2)c(=O)n1/N=C/c1cccs1	93.2
Cc1ccc(C)c(-c2csc(N)n2)c1	104.7
Cc1ccc(S(=O)(=O)Nc2ccc(C(=O)NCCN(C)C)cc2)cc1	85.9
CCCSc1nnc(NC(=O)c2ccccc2Br)s1	100.8
CCOC(=O)c1oc2ccccc2c1NC(=O)c1ccccc1	91.5
SMILES	Vaccinia pol inh
CCn1c(=O)c2cc(C(=O)NCC3CCCO3)sc2c2ccccc21 (configuration not stated)	105.3
c1ccc(-c2nc(NCc3cccnc3)c3ccccc3n2)cc1	101.5
Oc1c(Cl)cc(Cl)cc1/C=N/c1ccnn1-c1ccccc1	90.1
COc1ccc(OCCCC(=O)O)cc1	103.7
COc1ccc2c(OC)ccc3c2c1C=CC3=O	56.2*
COc1ccc(-c2cc3ccccn3c2C(=O)c2cccnc2)c(OC)c1	43.8*
O=C(c1ccccc1)C12CC3CC(CC(C3)C1)C2	88.6
Cc1ccc(C=Nc2ccccc2Br)o1	88.6
CN(C)CCNc1cc(-c2cccnc2)nc2ccccc12	48.0*
O=c1cc(C(F)(F)F)nc2c(-c3ccccc3)c(C(F)(F)F)[nH]n12	76.2
CCC(=O)N/C(N)=N\c1nc(C)c2ccccc2n1	99.3
Cn1c(=NC(=O)c2ccc(Cl)s2)sc2cc(S(C)(=O)=O)ccc21	101.4
C=CCN(CC=C)S(=O)(=O)Cc1ccccc1	96.8
CCN(CC)c1ccc(C=C2C(=O)N(C)C(=S)N(C)C2=O)cc1	100.0
Clc1ccc(CSCc2ccc(-c3csnn3)cc2)cc1	100.8
Cc1cc(Cl)ccc1OCC(=O)OCC(=O)N1CCCCC1	92.8
N#Cc1c(/N=C/c2cccs2)sc2c1CCCC2	94.3
Cc1cc(NCc2cccnc2)c2ccc(Cl)cc2n1	102.8
CCCCC1CCC(C(=O)Nc2c3c(nn2C(C)(C)C)CS(=O)(=O)C3)CC1 (configuration not stated)	100.8
CSCCC(C(=O)O)N1C(=O)/C(=C/c2ccc(O)cc2)SC1=S (configuration not stated)	98.0
Cc1ccc2cc3cc(C(=O)NCCN4CCN(c5cccc(Cl)c5)CC4)sc3nc2c1	104.2
Cc1ccc2oc(-c3ccccc3)cc(=NCCO)c2c1	48.6*
CC1(C)CC(=O)C(C(=S)Nc2ccccc2)C(=O)C1	99.5
Cc1ccc2c(c1)c(C)c(C)n2CC(O)CN1CCCCC1 (configuration not stated)	104.6
O=S(=O)(/C=C/c1ccccc1)N1CCc2ccccc21	90.0
CN(C)c1ccc(C(=O)OCC(=O)NC2CC2)cc1	106.6
CC(C)COC(=O)n1n[n+]([O-])c2ccccc21	100.2
COc1ccc(OC)c(NC(=O)c2cccnc2)c1	100.2
COc1cccc(OC)c1SC	112.0
